PubChem BioAssay
Calls of active or inactive are those of the source. Unless noted, no rule for the calls is given here.

Columns and labels:
[1] = anti-His antibody binders, primary screen, artefact control for SMM control protein annotation, biochemical, small-molecule microarray, 635 nm fluorescence (AID 1128); details: anti-His Alexa647 antibody binding, higher = more signal;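 also: score merges feature fluorescence with signal-to-noise for each printed compound spot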
[2] = tested on: Human papillomavirus type 1a E7 protein (residues 1-88); test: HPV1a E7 small-molecule binders, primary screen, biochemical, small-molecule microarray, residues 1-88, 635 nm (AID 1129); details: small-molecule microarray binding, fluorescence 635 nm; higher = more signal
[3] = biological target: Focal adhesion kinase 1 (Homo sapiens) (UniProt Q05397); test: small-molecule microarray binders of FAK, primary screen, biochemical, 635/667 nm fluorescence, BSA, DTT (AID 1130); details: PTK2 binding, 635 nm fluorescence, higher = more signal;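 also: composite of spot emission at 667 nm and signal to noise over triplicate slides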
[4] = tested on: Fibrinogen (Alexa647-labelled); test: fibrinogen binders on compound microarrays, profiling panel, artefact control for SMM control-protein annotation, biochemical, small-molecule microarray, 635/667 nm fluorescence (AID 1131); details: fibrinogen-A647 binding fluorescence, higher = more signal;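 also: z-score merges 667 nm fluorescence with per-spot signal-to-noise over triplicate slides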
[5] = biological target: Follistatin (Homo sapiens) (UniProt P19883); test: follistatin binders on small-molecule microarrays, primary screen, biochemical, small-molecule microarray, 635/667 nm fluorescence (AID 1132); details: FST binding, 635 nm fluorescence, higher = more signal
[6] = biological target: Fibroblast growth factor 2 (Homo sapiens) (UniProt P09038); test: FGF2 binders on small-molecule microarrays, primary screen, biochemical, small-molecule microarray, 635/667 nm fluorescence (AID 1133); details: small-molecule microarray binding, FGF2, fluorescence 635/667; higher = more signal
[7] = mitochondrial membrane potential change in A549 cells, profiling panel, cell-based, JC-1 fluorescence, basal, 24 h, 100 nL (AID 1138); details: higher = more signal;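 also: A549 lung adenocarcinoma cells under basal conditions with no added stimulus; test concentration not given here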
Lefty1 = Lefty1 binders on small-molecule microarrays, primary screen, biochemical, small-molecule microarray, 635/667 nm fluorescence (AID 1139); details: small-molecule microarray binding, fluorescence 635/667; higher = more signal
[8] = tested on: wheat germ agglutinin (Triticum aestivum), Alexa647-labelled; test: wheat germ agglutinin binders on compound microarrays, profiling panel, artefact control for SMM control-protein annotation, biochemical, small-molecule microarray, 635/667 nm fluorescence (AID 1140); details: WGA-A647 binding, 635 nm fluorescence, higher = more signal;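 also: score merges 667 nm feature emission with signal to noise over triplicate slides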
[9] = biological target: Luciferin 4-monooxygenase (Photinus pyralis) (UniProt P08659); test: firefly luciferase enzyme inhibitors, primary screen, biochemical, luminescence, purified enzyme, 2006 set (AID 1141); details: SteadyGlo luminescence, 30 min, higher = more signal, called active from +8 up or from −8 down;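 also: cell-free assay with purified firefly luciferase at 100 ng per well in PBS; test concentration not given here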
[10] = tested on: Wnt5a (protein binding on small-molecule microarray); test: Wnt5a binders on small-molecule microarray, primary screen, biophysical, 635/667 nm fluorescence (AID 1142); details: 635 nm fluorescence, higher = more signal;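 also: fluorescence read at 667 nm with signal to noise per printed feature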
[11] = cell viability in Huh7 cells, primary screen, cytotoxicity control for HCV replication inhibitor project, CellTiter-Glo luminescence, basal, 48 h (AID 1143); details: Huh7 HCV replicon, higher = more signal, called active from +8 up or from −8 down;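 also: Huh7 hepatoma cells carrying a hepatitis C replication reporter with no stimulus; test concentration not given here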
[12] = P. aeruginosa biofilm formation inhibitors, primary screen, PAO1 strain, BacTiter-Glo luminescence, LB-PBS (AID 1144); details: 12 h, higher = more signal
[13] = CREB reporter modulators without forskolin, primary screen, cell-based, PC12, CRE-LacZ reporter, unstimulated (AID 1145); details: no forskolin, luminescence, 4.5 h, higher = more signal, called active from +8 up or from −8 down
[14] = CREB reporter modulators under forskolin, primary screen, cell-based, PC12, CRE-LacZ reporter, forskolin-stimulated (AID 1146); details: luminescence, 4.5 h, higher = more signal, called active from +8 up or from −8 down;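 also: PC12 cells with 6xCRE LacZ reporter stimulated by forskolin 10 µM; beta-galactosidase reporter signal reflecting CREB driven transcription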
[15] = biological target: Streptavidin (Streptomyces avidinii) (UniProt P22629); test: streptavidin binders on small-molecule microarray, primary screen, artefact control for SMM compound annotation, biophysical, 635/667 nm fluorescence (AID 1147); details: streptavidin binding, higher = more signal;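 also: signal reflects streptavidin binding to arrayed compounds as a control protein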
[16] = small-molecule binders of probe aInhba, primary screen, biochemical, small-molecule microarray, 635/667 nm fluorescence (AID 1148); details: higher = more signal;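 also: score merges 667nm spot fluorescence with signal-to-noise for antibody binding to printed compounds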
Torsin-1A (Homo sapiens) [17] = biological target: Torsin-1A (Homo sapiens) (UniProt O14656); test: torsin A binders from cell lysate, primary screen, small-molecule microarray, wild-type, 635/667 nm (AID 1149); details: COS7 hTOR1A-WT lysate, 635 nm fluorescence, higher = more signal
Torsin-1A (Homo sapiens) [18] = biological target: Torsin-1A (Homo sapiens) (UniProt O14656); test: small-molecule binders of mutant TOR1A in lysate, primary screen, cell lysate, small-molecule microarray, COS7 lysate, 635/667 nm fluorescence (AID 1150); details: COS7 hTOR1A mutant lysate, 635 nm fluorescence, higher = more signal;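 also: score pools 667 nm emission and signal to noise measuring lysate protein binding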
[19] = tested on: Sonic hedgehog protein (Shh); test: small-molecule binders of Shh protein, primary screen, biochemical, small-molecule microarray, 635/667 nm fluorescence (AID 1151); details: small-molecule microarray binding, 635 nm fluorescence; higher = more signal;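 also: Shh protein binding to compounds spotted on small-molecule microarray slides; score combines spot fluorescence intensity with signal-to-noise across triplicate slides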

Torsin-1A (Homo sapiens), sequence (O14656 whole entry, looked up): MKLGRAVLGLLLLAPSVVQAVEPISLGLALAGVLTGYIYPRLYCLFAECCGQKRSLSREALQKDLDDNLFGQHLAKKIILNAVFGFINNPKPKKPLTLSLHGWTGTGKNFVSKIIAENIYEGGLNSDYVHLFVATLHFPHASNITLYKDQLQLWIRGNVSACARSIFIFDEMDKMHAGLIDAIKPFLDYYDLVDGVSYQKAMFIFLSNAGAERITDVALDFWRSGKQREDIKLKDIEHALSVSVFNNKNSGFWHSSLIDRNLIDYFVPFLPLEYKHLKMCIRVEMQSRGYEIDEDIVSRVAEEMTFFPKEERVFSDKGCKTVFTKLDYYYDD
Streptavidin (Streptomyces avidinii), sequence (P22629 whole entry, looked up): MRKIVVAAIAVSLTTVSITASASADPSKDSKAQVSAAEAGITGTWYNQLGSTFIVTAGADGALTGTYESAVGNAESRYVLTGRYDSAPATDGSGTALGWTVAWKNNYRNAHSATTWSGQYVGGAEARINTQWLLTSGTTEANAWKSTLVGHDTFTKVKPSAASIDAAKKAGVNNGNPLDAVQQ
Follistatin (Homo sapiens), sequence (P19883 whole entry, looked up): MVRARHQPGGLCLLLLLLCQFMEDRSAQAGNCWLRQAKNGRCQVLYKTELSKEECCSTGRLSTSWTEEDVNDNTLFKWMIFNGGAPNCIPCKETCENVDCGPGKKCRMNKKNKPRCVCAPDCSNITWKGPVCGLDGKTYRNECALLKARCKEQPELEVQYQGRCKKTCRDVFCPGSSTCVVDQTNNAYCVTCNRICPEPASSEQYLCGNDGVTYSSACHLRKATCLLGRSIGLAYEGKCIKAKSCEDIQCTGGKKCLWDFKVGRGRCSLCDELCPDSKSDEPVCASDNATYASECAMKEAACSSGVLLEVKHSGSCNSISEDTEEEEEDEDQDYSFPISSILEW
Focal adhesion kinase 1 (Homo sapiens), sequence (Q05397 whole entry, looked up): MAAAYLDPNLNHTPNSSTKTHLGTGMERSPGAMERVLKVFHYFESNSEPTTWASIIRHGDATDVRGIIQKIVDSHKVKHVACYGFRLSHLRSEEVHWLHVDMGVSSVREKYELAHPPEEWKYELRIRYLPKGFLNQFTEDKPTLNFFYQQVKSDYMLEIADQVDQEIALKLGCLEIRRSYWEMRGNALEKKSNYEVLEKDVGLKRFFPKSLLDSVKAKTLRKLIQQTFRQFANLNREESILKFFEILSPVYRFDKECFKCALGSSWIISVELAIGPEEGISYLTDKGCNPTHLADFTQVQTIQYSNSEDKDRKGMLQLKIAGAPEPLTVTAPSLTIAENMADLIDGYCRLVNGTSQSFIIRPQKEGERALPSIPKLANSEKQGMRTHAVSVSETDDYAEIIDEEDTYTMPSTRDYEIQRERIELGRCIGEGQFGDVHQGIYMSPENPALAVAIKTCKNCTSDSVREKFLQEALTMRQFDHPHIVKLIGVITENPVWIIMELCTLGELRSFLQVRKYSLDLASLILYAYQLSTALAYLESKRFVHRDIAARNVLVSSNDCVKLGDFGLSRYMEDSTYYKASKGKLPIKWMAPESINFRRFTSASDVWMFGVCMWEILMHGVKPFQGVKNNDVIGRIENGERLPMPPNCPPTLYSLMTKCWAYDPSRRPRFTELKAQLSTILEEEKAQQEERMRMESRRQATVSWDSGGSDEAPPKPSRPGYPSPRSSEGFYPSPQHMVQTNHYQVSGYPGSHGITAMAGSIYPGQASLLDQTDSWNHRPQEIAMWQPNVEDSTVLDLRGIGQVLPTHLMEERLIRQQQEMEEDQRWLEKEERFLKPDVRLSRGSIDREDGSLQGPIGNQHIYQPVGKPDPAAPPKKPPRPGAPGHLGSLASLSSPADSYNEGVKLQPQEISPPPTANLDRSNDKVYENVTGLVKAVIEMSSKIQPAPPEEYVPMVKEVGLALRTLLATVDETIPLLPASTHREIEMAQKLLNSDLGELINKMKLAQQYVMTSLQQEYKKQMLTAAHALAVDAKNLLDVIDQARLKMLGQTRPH
Luciferin 4-monooxygenase (Photinus pyralis), sequence (P08659 whole entry, looked up): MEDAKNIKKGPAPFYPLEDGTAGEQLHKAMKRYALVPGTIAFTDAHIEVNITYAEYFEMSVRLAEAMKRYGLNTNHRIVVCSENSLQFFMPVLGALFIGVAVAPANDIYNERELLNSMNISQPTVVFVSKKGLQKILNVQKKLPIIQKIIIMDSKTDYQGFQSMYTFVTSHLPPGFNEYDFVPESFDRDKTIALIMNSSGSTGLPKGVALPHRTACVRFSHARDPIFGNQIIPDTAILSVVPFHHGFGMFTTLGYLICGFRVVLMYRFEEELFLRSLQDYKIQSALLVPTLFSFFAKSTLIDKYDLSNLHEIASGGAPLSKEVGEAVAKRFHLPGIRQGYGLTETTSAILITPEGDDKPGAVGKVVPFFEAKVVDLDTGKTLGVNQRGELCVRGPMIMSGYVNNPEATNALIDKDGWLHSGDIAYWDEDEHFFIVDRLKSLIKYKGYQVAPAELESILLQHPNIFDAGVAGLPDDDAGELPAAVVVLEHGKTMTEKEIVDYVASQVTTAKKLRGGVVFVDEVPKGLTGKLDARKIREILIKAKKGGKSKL
Fibroblast growth factor 2 (Homo sapiens), sequence (P09038 whole entry, looked up): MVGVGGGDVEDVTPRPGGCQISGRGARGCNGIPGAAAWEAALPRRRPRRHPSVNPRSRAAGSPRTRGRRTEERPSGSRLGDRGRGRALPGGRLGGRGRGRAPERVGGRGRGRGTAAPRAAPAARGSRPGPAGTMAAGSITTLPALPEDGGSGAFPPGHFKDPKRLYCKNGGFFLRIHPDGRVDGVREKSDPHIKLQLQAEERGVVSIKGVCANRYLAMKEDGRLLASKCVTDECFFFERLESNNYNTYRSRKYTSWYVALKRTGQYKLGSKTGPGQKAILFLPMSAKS

SMILES | composite z-score [1] | composite z-score [2] | composite z-score [3] | composite z-score [4] | composite z-score [5] | composite z-score [6] | z-score [7] | composite z-score (Lefty1) | composite z-score [8] | z-score [9] | composite z-score [10] | z-score [11] | z-score [12] | z-score [13] | z-score [14] | composite z-score [15] | composite z-score [16] | composite z-score (Torsin-1A (Homo sapiens) [17]) | composite z-score (Torsin-1A (Homo sapiens) [18]) | composite z-score [19]
COC(=O)[C@@]1(Cc2ccc(OC)cc2)[C@H]2c3cc(C(=O)N4CCCC4)n(CCc4c[nH]c5ccc(O)cc45)c3C[C@H]2CN1C(=O)c1ccccc1 | 0.256 | 1.23 | 0.594 | 0.948 | 1.16 | 0.0628 | 0.623 | 0.111 | 0.92 | -1.31 (inactive) | 0.431 | -0.759 (inactive) | 0.34 (inactive) | 0.587 (inactive) | -0.397 (inactive) | 0.971 | 0.192 | 0.132 | 0.318 | -0.229
CC(CO)N1C(=O)[C@@H]2[C@H]3C(=O)OCC=C[C@H]3OC23C=CCN(Cn2nnc4ccccc42)C(=O)[C@@H]13 (stereo not given in full) | -1.02 | -1.43 | -0.432 | -0.8 | -0.72 | -0.358 | -0.528 | -0.406 | -0.596 | 0.27 (inactive) | -0.33 | -0.407 (inactive) | 1.48 (inactive) | 0.0524 (inactive) | -0.391 (inactive) | -0.78 | -0.213 | -0.49 | -1.26 | 0.464
[N-]=[N+]=Nc1ccccc1C[C@]1(C(=O)O)COC(c2ccc(OCCCO)cc2)=N1 | -0.047 | -0.914 | 0.0699 | -1.45 | -0.224 | -0.717 | -0.991 | -0.843 | 0.396 | -13.9 (active) | -0.0485 | 0.0518 (inactive) | -0.812 (inactive) | 1.18 (inactive) | -0.313 (inactive) | -0.213 | -0.0405 | -2.54 | -1.52 | -1.14
C=CC[C@]1(C(=O)N2CCCCC2)N=C(c2ccc(OCCCO)cc2)O[C@H]1c1ccccc1CN=[N+]=[N-] | 1.33 | 1.24 | 0.293 | 1.01 | 1.29 | 0.524 | 1.29 | 0.228 | 0.657 | 0.498 (inactive) | 0.518 | -4.07 (inactive) | -1.44 (inactive) | 1.45 (inactive) | 1.86 (inactive) | 0.997 | 0.121 | 0.0016 | 0.361 | -0.27
CC(=O)NCCCC[C@@H]1NC(=O)[C@@H]2C[C@H](C(=O)NCCCCCN)[C@H](c3ccc(O)cc3)N2C1=O | 0.367 | 1.19 | 0.445 | 0.671 | 1.33 | 1.24 | -0.664 | 1.58 | 0.283 | -0.399 (inactive) | 0.66 | -0.224 (inactive) | 0.268 (inactive) | 0.285 (inactive) | -0.389 (inactive) | 0.977 | 0.221 | 1.14 | 1.54 | 1.52
CCOC(=O)C[C@H]1[C@H](OC(=O)c2ccc(-c3ccccc3)cc2)[C@@H](NC(=O)CC(C)C)c2cc(OCCCO)ccc2N1C(=O)c1ccc2ccccc2n1 | -0.282 | 0.516 | 0.365 | 0.944 | 0.285 | 0.0792 | 0.5 | 0.455 | 0.262 | 0.854 (inactive) | -0.0361 | -0.0042 (inactive) | -0.453 (inactive) | 1.04 (inactive) | -0.428 (inactive) | 1.31 | -0.0259 | 0.0908 | 0.31 | 0.637
C=CCC(OC(C)=O)[C@@H]1[C@@H](N(Cc2ccc(-c3cccc(C(F)(F)F)c3)o2)C(=O)Cc2ccc(OC)cc2)c2cc(OCCCO)ccc2N1C(=O)c1ccc(-c2ccccc2)cc1 (stereo not given in full) | -0.0127 | -0.501 | -0.326 | -0.771 | 0.569 | 0.119 | 0.0544 | 0.0533 | -0.402 | 0.244 (inactive) | 0.0179 | -1.28 (inactive) | 0.198 (inactive) | 1.15 (inactive) | 0.393 (inactive) | 1.31 | 0.153 | -0.368 | -0.38 | 0.439
CCCC[C@@H](O)C1=C(COC)C[C@H]2C(=O)N(Cc3ccccc3)C(=O)[C@H]2[C@H]1CO | 0.708 | 0.33 | -0.285 | 0.98 | 0.855 | 1.33 | 0.699 | 0.697 | 1.13 | -0.903 (inactive) | 0.0314 | -0.168 (inactive) | 0.102 (inactive) | 0.216 (inactive) | -0.566 (inactive) | -0.0045 | -0.204 | 0.707 | 0.69 | 1.02
COc1ccc(C(=O)Nc2ccc(CN3C(=O)[C@]4(O[C@H](CC(=O)N5Cc6ccccc6C[C@H]5CO)[C@@H]([Si](C)(C)c5ccc(OC)cc5)[C@@H]4C)c4ccccc43)cc2)cc1 | 1.46 | 1.16 | 0.353 | 0.547 | 1.1 | 1.35 | -0.615 | 1.08 | 0.75 | -0.379 (inactive) | 0.307 | -3.81 (inactive) | 0.556 (inactive) | -0.011 (inactive) | -0.6 (inactive) | 0.134 | -0.132 | 0.851 | 0.93 | 2.04
